# Sampled rows, rich in hits. Any-hit rate of the full collection: about 7.3%.
# FLuc modulator – counter-screen for miR-21 project: firefly luciferase inhibitors or activators; P08659; purified FLuc, Km substrates, luminescence inhibition; Potency, µM (top dose mostly 57.5 µM), inactives show at the top dose activity change, negative = inhibition, actives largely listed as inhibitors; 6.9% of 360,000 active; AID 588342;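 also: plate controls were vehicle for no effect and reference inhibitor for full effect; nearly all actives have a fitted effect of over 55% in size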
# Target sequence (P08659 whole entry, looked up): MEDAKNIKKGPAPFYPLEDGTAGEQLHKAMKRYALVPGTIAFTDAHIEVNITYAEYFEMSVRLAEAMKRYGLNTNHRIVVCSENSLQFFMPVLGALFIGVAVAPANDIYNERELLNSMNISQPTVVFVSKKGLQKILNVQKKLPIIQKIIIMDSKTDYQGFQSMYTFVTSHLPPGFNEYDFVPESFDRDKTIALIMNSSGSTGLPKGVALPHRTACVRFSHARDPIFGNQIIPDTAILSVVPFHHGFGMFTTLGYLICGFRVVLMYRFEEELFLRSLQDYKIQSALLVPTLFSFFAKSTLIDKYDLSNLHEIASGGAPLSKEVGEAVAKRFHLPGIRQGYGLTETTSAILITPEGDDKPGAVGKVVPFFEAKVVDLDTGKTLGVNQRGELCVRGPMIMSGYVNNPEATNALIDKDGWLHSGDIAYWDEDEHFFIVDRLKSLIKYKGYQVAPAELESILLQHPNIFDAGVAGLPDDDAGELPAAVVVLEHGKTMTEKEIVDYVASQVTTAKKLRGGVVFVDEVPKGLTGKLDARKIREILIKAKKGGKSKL
#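 Purified P. pyralis luciferase, 10 nM final, with Km-level 10 uM D-luciferin and 10 uM ATP in 50 mM Tris acetate pH 7.5, 10 mM Mg acetate, 0.01% Tween-20, 0.05% BSA; 6-point qHTS titration about 60 µM downward; luminescence read.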
# Rab9 prom act – activates the Rab9 promoter. Huh7 Rab9 promoter-luciferase reporter, luminescence, 24 h. Potency, µM (top dose mostly 9.22 µM), without a hit: at the top dose activation, negative = inhibition, actives largely listed as activators. 2.8% of 320,000 active. AID 485297; also: % of control where 0% means no effect; nearly all actives have a fitted effect of over 60% in size
#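 Huh7 cells stably carrying a Rab9 promoter-luciferase reporter, 1500 cells per well in OP-MEM I with 10% FBS, treated with compound 24 hours at 37C. Luciferase activity read by luminescence after 10 minutes with Amplite reagent.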
# NPC1 prom act – NPC1 promoter activation | Huh7 NPC1 promoter luciferase reporter, 24 h | Potency, µM (series often up to 9.22 µM), for inactives: at the highest dose activation, actives largely listed as activators | 2.4% of 320,000 active | AID 485313; also: % of control where 0% means no effect; nearly all actives have a fitted effect of over 60% in size
#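 Huh7 reporter cells (NPC1 promoter driving luciferase) are dosed with compound for 24 h at 37 °C, 5% CO2; luciferase detection reagent is then added and luminescence measured after 10 min at ambient temperature.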
# SMN2 splice enh – enhancers of SMN2 splice variant expression; HEK293 SMN2-luciferase splicing reporter, luminescence, 30-36 h; Potency, µM (titrated, usually from 46.1 µM), for the others: at the highest dose activity change, positive = activation, hits mostly activators; 2.8% of 210,000 active; also: % of control where 0% means no effect; nearly all actives have a fitted effect of over 55% in size
#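 HEK293 cells carry an SMN2 minigene-luciferase reporter in which exon 7 inclusion puts luciferase in frame. Cells were seeded at 2000 cells/well, attached for 10-12 hours, then exposed to compounds for 30-36 hours at 37C before ONE-Glo luminescence.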
# Luc counter – blocks Kinase-Glo luciferase, a counter-screen artifact; Q27757; Kinase-Glo luciferase, ATP luminescence, 8 min; Potency, µM (series often up to 38.3 µM), for inactives: at the highest dose activity change, negative = inhibition, usual class: inhibitors; 0.28% of 200,000 active; AID 1379; also: % is scaled to controls: 0 for no effect and ±100 for the full control effect; nearly all actives have a fitted effect of over 60% in size
#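 Compound is pinned into ATP-containing buffer (10 uM ATP, imidazole pH 7.2, 7 mM MgCl2). Kinase-Glo luciferase reagent is then added. Light output is recorded following an 8-min room-temperature incubation.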
# ELG1 genotox – genotoxicity induction in ELG1-luciferase HEK293T cells | 1.3% of 330,000 active | HEK293T ELG1-luciferase reporter, luminescence, 16 h | AID 504466 | Potency, µM (series often up to 46 µM), inactives show at the top dose activity change, positive = activation, most hits filed as activators; also: % of control where 0% means no effect; nearly all actives have a fitted effect of over 60% in size
#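 DMSO vehicle served as control against compound-treated ELG1-luciferase HEK293T cells; exposure lasted 16 hr at 37 °C and 5% CO2, followed by ONE-Glo luminescence detection after 30 min.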
# * marks the source's active call; other numbers are inactive results; ? = inconclusive; · = no result given. Calls follow the shape of the dose curve; as a rule, active = well fitted curve in the direction sought with a large enough effect; inconclusive = small, poorly fitted or top-dose-only effect, or another doubt; inactive = no such curve, though single readings can be large; an effect the other way counts as inactive or inconclusive. Potency is read from the fitted curve at half-maximal effect.
SMILES,FLuc modulator,Rab9 prom act,NPC1 prom act,SMN2 splice enh,Luc counter,ELG1 genotox
Cc1ccc(C)n1-c1ccc(N2CCOCC2)nc1,3%,-14%,4%,14µM*,0%,?
Cc1nnc(SCC(=O)Nc2nsc(-c3ccc(C(C)(C)C)cc3)n2)s1,11µM*,1.4µM*,1.4µM*,11µM*,-3%,3.3µM*
COc1ccccc1-n1cnc2sc(-c3ccccc3)cc2c1=O,11µM*,2.8µM*,?,-20%,1%,5%
CC(C)NC(=O)Cc1csc2nc(-c3ccccc3)cn12,-8%,·,·,·,·,·
Cc1cccc(-n2ncc3c(N4CCCCCC4)ncnc32)c1,0.6µM*,·,·,·,·,·
Cc1ccc2c(c1)sc(=NC(=O)c1cccs1)n2C,0.15µM*,3.5µM*,3.5µM*,16%,?,0.52µM*
CCCCCOC(=O)CSc1nc2sc3c(c2c(=O)n1Cc1ccccc1)CC(C)(CC)OC3 (configuration not stated),3%,·,·,-5%,·,·
O=C(NCCSCc1ccco1)Nc1cccc(Cl)c1,17µM*,?,?,?,4%,10%
C/C(=N\NC(=O)C(=O)Nc1cccc(C(F)(F)F)c1)c1ccc(Cl)s1,2%,3%,0%,-17%,-6%,-1%
CC(=O)N1CCN(c2ccc(NC(=O)c3ccco3)cc2)CC1,17µM*,?,?,·,·,?
Cc1cccc(NC(=O)C2CCCN(S(=O)(=O)c3c(C)noc3/C=C/N(C)C)C2)c1C (configuration not stated),-1%,·,·,12%,·,·
CCOC(=O)c1[nH]c2ccccc2c1NC(=O)c1ccccc1F,-7%,·,·,-3%,·,·
C[C@@H]1CC2(OC3C[C@@]4(C)C5=CC[C@H]6C(C)(C)C(O[C@@H]7OC[C@@H](O)[C@H](O)[C@H]7O)CC[C@@]67C[C@@]57CC[C@]4(C)C31)OC(O)C1(C)OC21 (some centres not stated),·,·,·,2%,·,·
COc1ccc(-c2nn(-c3ccccc3)cc2/C=N/NC(N)=S)cc1OC,5.4µM*,-21%,-21%,76%,1%,0%
O=C(NC1CCCCC1)c1cc(-c2ccc(F)cc2)on1,-9%,3.2µM*,1.4µM*,·,·,16%
Cc1nc2cc(NC(=O)Nc3ccc(Br)cc3)ccc2o1,2.4µM*,0.5µM*,1.8µM*,11µM*,-1%,?
COc1ccc(C(=O)Nc2nc3ccccc3[nH]2)cc1,0.19µM*,?,0.11µM*,·,·,?
COc1ccc(/C=C/c2ccc3c(Br)ccc(O)c3n2)cc1,5.4µM*,?,?,·,·,?
CCOC(=O)N1CCc2c(sc(NC(=O)c3ccc(Cl)s3)c2C(N)=O)C1,11µM*,2%,-1%,-92%,6%,-10%
CCc1nn(CC(=O)N(C)Cc2ccccc2)c(=O)c2cc3sccc3n12,-10%,·,·,-11%,·,·
Nc1nc2sc3c(c2cc1C(=O)N1CCOCC1)CCCC3,17µM*,10%,8%,4%,-3%,3%
